About 7,500 (2.1%) of roughly 360,000 compounds were called active. About 20% were inconclusive and are not listed. The sample holds actives, similar compounds and a random draw of the others, so the mix is not that of the screen. Calls come from the whole dose curve; as a rule, active = well fitted inhibition curve with a large enough effect; inconclusive = small, poorly fitted or top-dose-only effect, or effect the other way; inactive = flat fitted curve, though single readings scatter.
Assay: Nrf2 qHTS screen for inhibitors; note: nearly all actives have a fitted effect of over 60% in size
Conditions: A549 ARE-Fluc reporter, luciferase luminescence, 18-24 h; series mostly up to 46 µM
Procedure, shortened: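 Nrf2 function is reported as luminescence of an ARE-controlled luciferase in A549 cells. Compounds were tested at several concentrations, and a CellTiter-Fluor read on the same wells flagged cytotoxicity.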
% is set by controls: 0 for no effect and ±100 for the full control effect; potency is the fitted concentration of half-maximal effect.

Potency, inactive:
O=C(c1cc(COc2ccc(F)c(F)c2)on1)N1CCOCC1
Cc1ccc(C)n1-c1nnc(N2CCC(C(=O)NCc3ccccc3Cl)CC2)s1
O=C(Nc1cccc(NC(=O)c2cccc(F)c2)c1)c1ccccc1
COc1cccc(C2C(C(=O)Nc3ccc(C)cc3C)=C(C)Nc3c(C(=O)Nc4ccccc4)cnn32)c1 (stereo not drawn)
Cc1ccc(C)c(Cn2c(C)c(CNCc3ccc(F)cc3)c(C(=O)O)c2C)c1
CCNS(=O)(=O)c1ccc(CCC(=O)N2CCN(c3ccc(OC)cc3)CC2)cc1
O=C(CCCn1c(SCC(=O)c2ccccc2)nc2ccccc2c1=O)NCC1CCCO1 (stereo not drawn)
Cc1nc(SCCOc2ccc(Cl)cc2)[nH]c(=O)c1Cc1ccccc1
COc1ccc(CCN2CC(C(=O)OCC(=O)NCc3ccccc3Cl)CC2=O)cc1OC (stereo not drawn)
COc1cccc(CC(=NO)c2cccc(OC)c2)c1
COc1ccc2[nH]c3c(c2c1)CCN1C(=O)C(CC(=O)NCCCN(C)C)C[C@H](C(=O)N2CCOCC2)[C@@]31CCC1CCCC1 (stereo partly drawn)
CC1(C)C(=O)CCC2(C)C1=CCC1C2C(=O)CC2(C)C1CCC2(O)C(=O)CO (stereo not drawn)
CN(C(=O)c1cccc(NC(=O)C2CCN(C(=O)OC(C)(C)C)CC2)c1)C1CCC1
Cc1cc(N2CCCC2)ccc1NC(=O)COc1ccc(Cl)cc1
CCCCn1c(SCC(=O)N2CCC(C(=O)OCC)CC2)nc2cc(S(N)(=O)=O)ccc21
Cc1ccc(S(=O)(=O)N2CCC(C(=O)N3CCCCCCC3)CC2)cc1
CCCCCCn1nnc2sc(-c3ccccc3)cc2c1=O
FC(F)(F)c1cc(Nc2nc3ccccc3c3nncn23)ccc1Cl
Cc1ccc(C(=O)NCCNC(=O)c2cnccn2)cc1
O=C(NCc1ccccc1CN1CCCC1)C1CCN(S(=O)(=O)c2ccc(Cl)cc2)CC1
CCOc1ccccc1NC(=O)Cn1nnc(C(=O)Nc2ccc(C)c(C)c2)c1N
Cc1cccc(NC(=S)N2CCC(C(=O)c3ccc(F)cc3)CC2)c1
N#CCCN(C(=O)COC(=O)c1ccc2c(c1)OCCO2)c1ccccc1
O=[N+]([O-])c1ccc(COc2ccccc2CN2CCOCC2)cc1
Cc1cc(OCC(=O)Nc2ncn[nH]2)c(C)c(C)c1Br
COc1ccccc1CNC(=O)CCn1c(=O)sc2ccccc21
CCOC(=O)c1cnc(SCC(=O)NCc2ccco2)nc1N
O=c1c2c(-c3ccccc3)ccnc2[nH]n1-c1ccccc1
O=C(Nc1ccc(S(=O)(=O)N2CCC(c3nc4ccccc4s3)CC2)cc1)c1ccccc1F
CC[C@]12c3[nH]c4ccc(Cl)cc4c3CCN1C(=O)[C@@H](CC(=O)NCCCOC)C[C@@H]2C(=O)N1CCN(C(=O)c2ccco2)CC1
COc1ccc(S(=O)(=O)N2CCOCC2)cc1NC(=O)CSc1nnc(NC2CC2)s1
COc1cc(/C=C/C(=O)OCC(=O)N2CCOCC2)ccc1OCC#N
CC(=O)OCC1(O)CC23CCC4c5ccoc5CCC4(C)C2CCC1C3 (stereo not drawn)
O=C(CN1C(=O)NC2(CCCCCCC2)C1=O)NCc1ccc(F)cc1
CC(C)(C)OC(=O)C[C@@H]1C/C=C\C[C@@H](CC(=O)N(CCO)Cc2ccccc2)C(=O)N[C@H](Cc2ccccc2)COC1=O
Cn1nc(-c2ccccc2)c(CSc2cccc(Cl)c2)c1Cl
Cc1ccc(C)c(N2CCN(Cc3nnc(-c4ccccc4)o3)CC2)c1
COc1ccc(C)cc1S(=O)(=O)N1CCN(S(=O)(=O)c2cc(C(=O)O)ccc2C)CC1
O=C(CCCC(=O)N1CCN(c2cccc(Cl)c2)CC1)c1ccccc1
N#Cc1nc(Cc2cccc3ccccc23)oc1NCc1ccc2c(c1)OCO2
Cc1ccc2[nH]cc(CCNC(=O)C3CCCCC3)c2c1
COc1ccc(Cn2c(C(=O)O)c(CNCc3cccc(OC)c3)c3ccc(C)cc32)cc1
Cc1ccc(-c2csc(NC(=O)c3cnccn3)n2)cc1C
C=CCN1C=C(C(=O)c2ccccc2)C(=O)CC1
CCOC(=O)C1CCN(C(=O)CSc2c3c(nc4ccc(Cl)cc24)CCCC3)CC1
Brc1nc2ncnc(NCc3ccco3)c2[nH]1
Cc1ccc(S(=O)(=O)c2nc(-c3cccs3)oc2N2CCCCC2)cc1
CCN(CC)c1cc(NC2CCCCC2)c2c3c(onc13)-c1ccccc1C2=O
O=C1OCC2=C1C(c1ccc(Cl)cc1)c1cc3c(cc1O2)OCO3 (stereo not drawn)
C=CCSc1nc2ccccc2[nH]1
Cc1ccccc1-c1ccc(Nc2ccc(C(=O)N3CCOCC3)cc2)nn1
CN(C)CCCN(C(=O)c1ccc(S(=O)(=O)N2CCCCCC2)cc1)c1nc2cc3c(cc2s1)OCCO3
Cc1cccc(C)c1OC(=O)CSc1nnc(-c2ccccc2)o1
Cc1cc(C)cc(NC(=O)CSc2nc3nccnc3c(=O)n2CCc2c[nH]c3ccccc23)c1
COC(=O)Cc1ccc(Oc2ncc(C(F)(F)F)cc2Cl)cc1
CCN(CC)c1nc(C#N)nc(OC)n1
COc1ccc(NS(=O)(=O)c2cc(C(=O)Nc3ccccc3C(=O)O)ccc2C)cc1
COc1ccc(Oc2coc3cc(OC(=O)c4cncc(Br)c4)ccc3c2=O)cc1

Potency, active:
CCOc1ccc(Nc2nc3c(S(=O)(=O)c4cccc(Cl)c4)nnn3c3ccsc23)cc1 14.6 µM
O=C(Cc1ccccc1)Nc1cccc(NC(=O)c2ccccc2)c1 25.9 µM
CC(=O)c1c(C)[nH]c(C(=O)OCC(=O)NCCC(C)C)c1C 11.6 µM
CC1(C)O[C@@H]2CC3C4C[C@H](F)C5=CC(=O)C=CC5(C)C4C(O)CC3(C)[C@]2(C(=O)CO)O1 (stereo partly drawn) 0.0046 µM
CCn1c(O)c(N=NC(=O)c2cccc(S(=O)(=O)N3CCCCC3)c2)c2ccccc21 20.6 µM
O=C(Cc1ccc(-n2c(=O)[nH]c3ccccc3c2=O)cc1)N1CCN(c2cccc(Cl)c2)CC1 16.4 µM
CC(=O)Nc1nc2ccccc2n1Cc1ccc(C)cc1 18.4 µM
Cc1ccc(C)c(S(=O)(=O)N2CCN(c3ncnc4sccc34)CC2)c1 18.4 µM
CC(C)S(=O)(=O)c1csc(NC(=O)Nc2ccc(Cl)cc2)c1Cl 20.6 µM
Oc1c(CN2CCCC2)cc(COCc2ccccc2)c2cccnc12 16.4 µM
COc1ccc(NC(=O)C2CCCN(S(=O)(=O)c3cccc4cccnc34)C2)cc1 (stereo not drawn) 23.1 µM
O=C(OCCOc1ccccc1Cl)c1cc(S(=O)(=O)N2CCCCC2)ccc1N1CCOCC1 6.51 µM
CCc1ccc(Oc2coc3cc(O)ccc3c2=O)cc1 7.31 µM
Cc1ccc(Nc2nc(CSc3nnc(-c4ccncc4)n3-c3ccccc3C)cs2)cc1 9.2 µM
Cc1nc(N2CCN(c3ccccn3)CC2)c2c(C)c(C(=O)Nc3ccc(F)c(Cl)c3)sc2n1 16.4 µM
Cc1cc2c(cc1C)C(c1cccc(OC(C)C)c1)CC(=O)N2 (stereo not drawn) 16.4 µM

Activity change, negative = inhibition, inactive:
COc1ccccc1NC(=O)c1sc2nc(C)c(C(=O)Nc3ccc(Cl)cc3)c(-c3ccc(Br)cc3)c2c1N 6.36% [at 9.27 µM]
COc1ccc(CNc2nc(-c3ccc(Cl)cc3)cc(C(F)(F)F)n2)cc1 0.506% [at 9.27 µM]
Cc1cc(C)cc(NC(=O)CSc2oc(-c3ccccc3)nc2S(=O)(=O)c2ccc(Cl)cc2)c1 4.62% [at 9.27 µM]
Cc1ccc(Nc2c(-c3ccc(C)cc3)nc3cnccn23)cc1 -2.28% [at 9.27 µM]

From PubChem BioAssay AID504444 (National Center for Advancing Translational Sciences (NCATS), 2011)
